Reference: PubChem BioAssay (NCATS)
Records with an inconclusive call do not appear. Calls of active or inactive are those of the source. The call rests on the fitted dose curve; in most records, active means well fitted cell-killing curve with a large enough effect; inconclusive means small, poorly fitted or top-dose-only effect, or effect the other way; inactive means flat fitted curve, though single readings scatter. Where a SMILES comes first, the peptide text is derived from it. [ ]: non-standard residue; d: D form. pGlu = O=C1CC[C@@H](C(=O)O)N1

System: OV90
Assay: Primary qHTS to identify gynecologic anti-cancer compounds using libraries of approved drugs and bioactive compounds (AID 1345084); further: nearly all actives have a fitted effect of over 55% in size
Conditions: Gynecologic cancer cell panel viability, ATPlite luminescence, 48 h; series mostly up to 57.5 µM; activity change, negative = cytotoxicity: at the top concentration
Summary of the method: (§1)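 ATP-based viability (ATPlite), 1,000 cells/well, 16 h pre-incubation, 48 h compound at 37 C, 5% CO2, 15 min RT before read.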
On the % scale 0 is the no-effect control and ±100 the full control effect; potency means the concentration at half of the fitted maximal effect.

| Structure (SMILES) | activity change, negative = cytotoxicity | Potency |
| --- | --- | --- |
| CN1CC(=O)N2[C@H](c3ccc4c(c3)OCO4)c3[nH]c4ccccc4c3C[C@@H]2C1=O | -4.47% (inactive) | – |
| COc1ccc2cc(C=O)ccc2c1 | 4.05% (inactive) | – |
| COC(=O)C1=CO[C@@H](O)[C@@H]2C(CO)=CC[C@H]12 | 5.85% (inactive) | – |
| CCOC(=O)CN1CCCC1=O | -1.43% (inactive) | – |
| NCC[C@H](O)C(=O)N[C@@H]1C[C@H](N)[C@@H](O[C@H]2O[C@H](CN)[C@@H](O)[C@H](O)[C@@H]2O)[C@H](O)[C@@H]1O[C@H]1O[C@H](CO)[C@@H](O)[C@H](N)[C@@H]1O | -0.567% [at 0.462 µM] (inactive) | – |
| Cc1nc(N)nc(N)c1-c1ccc(Cl)c(Cl)c1 | – | 891 nM (active) |
| CC1(C)O[C@@H]2C[C@H]3[C@@H]4C[C@H](F)C5=CC(=O)C=C[C@]5(C)[C@@]4(F)[C@@H](O)C[C@]3(C)[C@]2(C(=O)CO)O1 | 5.63% (inactive) | – |
| Cc1[nH]cnc1-c1ccc(Cl)cc1 | 3.07% (inactive) | – |
| OC1(c2ccccc2)CCNCC1 | 17.1% (inactive) | – |
| CC(=O)N[C@@H](CO)C(=O)N[C@@H](CC(=O)O)C(=O)N[C@@H](CCCCN)C(=O)N1CCC[C@H]1C(=O)O (Ac-SDKP-OH) | 11.2% (inactive) | – |
| CCOC(=O)c1cc(=O)c2c(OCC(COc3cccc4oc(C(=O)OCC)cc(=O)c34)OC(=O)[C@@H](N)CCCCN)cccc2o1 | 14.3% (inactive) | – |
| C/C(=C(/OCCOc1ccc(Cl)cc1)c1ccc(Cl)cc1Cl)n1ccnc1 | -9.15% (inactive) | – |
| O=C(c1cc(O)c(O)c(O)c1)c1ccc(O)c(O)c1O | -7.02% (inactive) | – |
| CCOC(=O)Oc1ccc(CCNC(=O)[C@H](CCSC)NC(C)=O)cc1OC(=O)OCC | -18.9% (inactive) | – |
| CCOCCn1c(C2CCN(CCc3ccc(C(C)(C)C(=O)O)cc3)CC2)nc2ccccc21 | 1.61% (inactive) | – |
| Cc1ccc(CCn2c3c(c4cc(Cl)ccc42)CN(C)CC3)cn1 | -28% (inactive) | – |
| O=C1NC(c2ccccc2)(c2ccccc2)C(=O)N1COP(=O)(O)O | -0.77% (inactive) | – |
| CCCC(=O)O[C@]1(C(=O)CC)CC[C@H]2[C@@H]3CCC4=CC(=O)CC[C@]4(C)[C@H]3[C@@H](O)C[C@@]21C | -16.4% (inactive) | – |
| CCNC(=O)[C@@H]1CCCN1C(=O)[C@H](CCCN=C(N)N)NC(=O)[C@H](CC(C)C)NC(=O)CNC(=O)[C@H](Cc1ccc(O)cc1)NC(=O)[C@H](CO)NC(=O)[C@H](Cc1c[nH]c2ccccc12)NC(=O)[C@H](Cc1cnc[nH]1)NC(=O)[C@@H]1CCC(=O)N1 ([pGlu]HWSYGLRP-NHEt) | 8.58% (inactive) | – |
| CC(=O)c1cc2ccccc2s1 | 22.1% (inactive) | – |

| Structure (SMILES) | activity change, negative = cytotoxicity | Potency |
| --- | --- | --- |
| Fc1ccc(C(c2ccc(F)cc2)N2CCNCC2)cc1 | -35.1% (inactive) | – |
| CN(C)CCN(Cc1ccsc1)c1ccccn1 | -0.151% (inactive) | – |
| COc1ccc(OC(=O)N(CC(=O)O)Cc2ccc(OCCc3nc(-c4ccccc4)oc3C)cc2)cc1 | -1.27% (inactive) | – |
| CN(C)CCN1CCN(c2cccc(Cl)c2)C1=O | 7.84% (inactive) | – |
| Cc1oc(-c2ccccc2)nc1CCC(=O)c1ccc(CC2SC(=O)NC2=O)cc1 (stereo not given) | -14% (inactive) | – |
| COC(=O)c1cc(S(N)(=O)=O)ccc1OC | 3.03% (inactive) | – |
| Nc1ncnc2c1ncn2Cc1c(F)cccc1Cl | 6.79% (inactive) | – |
| O=C1c2ccccc2CCc2ccccc21 | 0.825% (inactive) | – |
| CC(C)C[C@@H]1[C@H](c2ccccc2)OC(=O)N1CCCN1CCCCCC1 | -33.3% (inactive) | – |
| CC(C)(C)c1ccc(C(=O)CCCCl)cc1 | 3.94% (inactive) | – |
| CC(Oc1c(Cl)cccc1Cl)C1=NCCN1 (stereo not given) | -0.523% (inactive) | – |
| CC(=O)N1CCN(c2ccc(O)cc2)CC1 | -10.2% (inactive) | – |
| O=C1Nc2cc(Cl)ccc2Oc2ccccc21 | -0.628% (inactive) | – |
| Cc1ccc(C(=O)C(=O)O)cc1C | 8.95% (inactive) | – |
| Cc1ccc2c(Cl)cc(Cl)c(O)c2n1 | -0.645% (inactive) | – |
| CCCCOCCOC(=O)c1cccnc1 | 2.76% (inactive) | – |
| CN1Cc2cc(C(=O)N3CCC(C4CCNCC4)CC3)ccc2N[C@@H](CC(=O)O)C1=O | 0.227% (inactive) | – |
| O=C(O)Cn1c(=O)n(Cc2ccc(Br)cc2F)c(=O)c2ccc(Cl)cc21 | 0.316% (inactive) | – |
| COC(=O)/C=C(/C)N | 7.88% (inactive) | – |
| CC(C)(C)NCC(O)COc1ccccc1OCC1CCCO1 (stereo not given) | 2.85% (inactive) | – |

System: PA-1
Assay: as above
Conditions: Gynecologic cancer cell panel viability, ATPlite luminescence, 48 h; series mostly up to 57.5 µM; activity change, negative = cytotoxicity: at the top concentration
Summary of the method: as §1

| Structure (SMILES) | activity change, negative = cytotoxicity | Potency |
| --- | --- | --- |
| CN1CC(=O)N2[C@H](c3ccc4c(c3)OCO4)c3[nH]c4ccccc4c3C[C@@H]2C1=O | -14.3% (inactive) | – |
| COc1ccc2cc(C=O)ccc2c1 | 10.1% (inactive) | – |
| COC(=O)C1=CO[C@@H](O)[C@@H]2C(CO)=CC[C@H]12 | -2.75% (inactive) | – |
| CCOC(=O)CN1CCCC1=O | 17.6% (inactive) | – |
| NCC[C@H](O)C(=O)N[C@@H]1C[C@H](N)[C@@H](O[C@H]2O[C@H](CN)[C@@H](O)[C@H](O)[C@@H]2O)[C@H](O)[C@@H]1O[C@H]1O[C@H](CO)[C@@H](O)[C@H](N)[C@@H]1O | 20.2% [at 0.462 µM] (inactive) | – |
| Cc1nc(N)nc(N)c1-c1ccc(Cl)c(Cl)c1 | – | 3160 nM (active) |
| CC1(C)O[C@@H]2C[C@H]3[C@@H]4C[C@H](F)C5=CC(=O)C=C[C@]5(C)[C@@]4(F)[C@@H](O)C[C@]3(C)[C@]2(C(=O)CO)O1 | 4.27% (inactive) | – |
| Cc1[nH]cnc1-c1ccc(Cl)cc1 | -3.02% (inactive) | – |
| OC1(c2ccccc2)CCNCC1 | 14.7% (inactive) | – |
| CC(=O)N[C@@H](CO)C(=O)N[C@@H](CC(=O)O)C(=O)N[C@@H](CCCCN)C(=O)N1CCC[C@H]1C(=O)O (Ac-SDKP-OH) | 8.82% (inactive) | – |
| CCOC(=O)c1cc(=O)c2c(OCC(COc3cccc4oc(C(=O)OCC)cc(=O)c34)OC(=O)[C@@H](N)CCCCN)cccc2o1 | 5.51% (inactive) | – |
| C/C(=C(/OCCOc1ccc(Cl)cc1)c1ccc(Cl)cc1Cl)n1ccnc1 | -14.1% (inactive) | – |
| O=C(c1cc(O)c(O)c(O)c1)c1ccc(O)c(O)c1O | -8.44% (inactive) | – |
| CCOC(=O)Oc1ccc(CCNC(=O)[C@H](CCSC)NC(C)=O)cc1OC(=O)OCC | 1.23% (inactive) | – |
| CCOCCn1c(C2CCN(CCc3ccc(C(C)(C)C(=O)O)cc3)CC2)nc2ccccc21 | 1.8% (inactive) | – |
| Cc1ccc(CCn2c3c(c4cc(Cl)ccc42)CN(C)CC3)cn1 | 1.74% (inactive) | – |
| O=C1NC(c2ccccc2)(c2ccccc2)C(=O)N1COP(=O)(O)O | 8.63% (inactive) | – |
| CCCC(=O)O[C@]1(C(=O)CC)CC[C@H]2[C@@H]3CCC4=CC(=O)CC[C@]4(C)[C@H]3[C@@H](O)C[C@@]21C | -6.27% (inactive) | – |
| CCNC(=O)[C@@H]1CCCN1C(=O)[C@H](CCCN=C(N)N)NC(=O)[C@H](CC(C)C)NC(=O)CNC(=O)[C@H](Cc1ccc(O)cc1)NC(=O)[C@H](CO)NC(=O)[C@H](Cc1c[nH]c2ccccc12)NC(=O)[C@H](Cc1cnc[nH]1)NC(=O)[C@@H]1CCC(=O)N1 ([pGlu]HWSYGLRP-NHEt) | -2.72% (inactive) | – |
| CC(=O)c1cc2ccccc2s1 | 16.1% (inactive) | – |

| Structure (SMILES) | activity change, negative = cytotoxicity | Potency |
| --- | --- | --- |
| Fc1ccc(C(c2ccc(F)cc2)N2CCNCC2)cc1 | -2.06% (inactive) | – |
| CN(C)CCN(Cc1ccsc1)c1ccccn1 | 0.32% (inactive) | – |
| COc1ccc(OC(=O)N(CC(=O)O)Cc2ccc(OCCc3nc(-c4ccccc4)oc3C)cc2)cc1 | -11.4% (inactive) | – |
| CN(C)CCN1CCN(c2cccc(Cl)c2)C1=O | -3.68% (inactive) | – |
| Cc1oc(-c2ccccc2)nc1CCC(=O)c1ccc(CC2SC(=O)NC2=O)cc1 (stereo not given) | -18.7% (inactive) | – |
| COC(=O)c1cc(S(N)(=O)=O)ccc1OC | 14% (inactive) | – |
| Nc1ncnc2c1ncn2Cc1c(F)cccc1Cl | 0.0386% (inactive) | – |
| O=C1c2ccccc2CCc2ccccc21 | -0.63% (inactive) | – |
| CC(C)C[C@@H]1[C@H](c2ccccc2)OC(=O)N1CCCN1CCCCCC1 | -1.51% (inactive) | – |
| CC(C)(C)c1ccc(C(=O)CCCCl)cc1 | -2.55% (inactive) | – |
| CC(Oc1c(Cl)cccc1Cl)C1=NCCN1 (stereo not given) | 1.03% (inactive) | – |
| CC(=O)N1CCN(c2ccc(O)cc2)CC1 | 11.5% (inactive) | – |
| O=C1Nc2cc(Cl)ccc2Oc2ccccc21 | 0.0731% (inactive) | – |
| Cc1ccc(C(=O)C(=O)O)cc1C | 24.8% (inactive) | – |
| Cc1ccc2c(Cl)cc(Cl)c(O)c2n1 | 7.89% (inactive) | – |
| CCCCOCCOC(=O)c1cccnc1 | -3.24% (inactive) | – |
| CN1Cc2cc(C(=O)N3CCC(C4CCNCC4)CC3)ccc2N[C@@H](CC(=O)O)C1=O | -2.34% (inactive) | – |
| O=C(O)Cn1c(=O)n(Cc2ccc(Br)cc2F)c(=O)c2ccc(Cl)cc21 | -0.708% (inactive) | – |
| COC(=O)/C=C(/C)N | 34.6% (inactive) | – |
| CC(C)(C)NCC(O)COc1ccccc1OCC1CCCO1 (stereo not given) | -1.02% (inactive) | – |
